This is a sample that favours compounds with a hit; in the whole collection about 4.7% have one here.
ADAM10 inh = inhibitors of human ADAM10. O14672. recombinant ADAM10, EDANS/DABCYL FRET peptide cleavage, 3 h. inhibition, % at 7 µM. 370,000 compounds, 0.62% hits. AID 720582;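 active = inhibition above a per-campaign cutoff equal to the mean of compounds falling between control-based bounds plus 3 SD, cut at about 20% in these data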
Target sequence (O14672 214-748 limits assumed): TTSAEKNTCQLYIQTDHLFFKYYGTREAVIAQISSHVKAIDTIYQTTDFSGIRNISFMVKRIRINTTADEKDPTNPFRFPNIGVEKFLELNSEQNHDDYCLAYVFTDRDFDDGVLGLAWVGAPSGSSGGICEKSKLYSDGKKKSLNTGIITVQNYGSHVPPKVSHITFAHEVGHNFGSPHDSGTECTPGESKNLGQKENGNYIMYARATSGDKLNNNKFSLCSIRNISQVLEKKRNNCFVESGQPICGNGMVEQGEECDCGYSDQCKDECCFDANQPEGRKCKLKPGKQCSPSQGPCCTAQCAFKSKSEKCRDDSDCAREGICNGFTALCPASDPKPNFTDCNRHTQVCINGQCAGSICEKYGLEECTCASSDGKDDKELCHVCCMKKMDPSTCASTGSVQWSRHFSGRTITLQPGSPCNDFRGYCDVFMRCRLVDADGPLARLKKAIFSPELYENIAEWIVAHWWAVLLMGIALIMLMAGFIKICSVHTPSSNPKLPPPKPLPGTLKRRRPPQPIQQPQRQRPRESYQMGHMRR
ADAM17 inh = ADAM17 inhibition, QFRET primary screen; P78536; recombinant ADAM17, EDANS/DABCYL FRET peptide cleavage; inhibition, % at 6.95 µM; 370,000 compounds, 0.83% hits; AID 720648;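 active = inhibition above the mean of compounds lying between control limits plus 3 SD, set per campaign, cut at about 8.5% in these data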
MPTP block = permeability transition pore inhibition; isolated mouse mitochondria, Ca2+ swelling absorbance, 30 min; 360,000 compounds, 1.4% hits; inhibition, % at 10 µM;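 active = inhibition of 50% or more, scaled per plate between neutral and stimulator controls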
rCAG binder = molecules binding r(CAG) RNA repeats | r(CAG) RNA repeat, TO-PRO-1 dye displacement fluorescence | inhibition, % at 3 µM | 370,000 compounds, 1.3% hits;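 active = inhibition above the plate cutoff, the mean of all test compounds on that plate plus 3 SD, cut at about 35% in these data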;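 also: higher means more dye released from RNA so lower well fluorescence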
proKLK7 act = activators of human kallikrein-7 zymogen. P49862. purified proKLK7, EDANS-DABCYL substrate fluorescence; 100% is mature enzyme control, 0% vehicle. activation, % at 7 µM. 370,000 compounds, 0.9% hits. AID 652039;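 active = activation above the mean of all tested compounds plus 3 SD, computed per campaign excluding outliers beyond control limits, cut at about 13% in these data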
Pemphigus Ab inh = blocks pemphigus antibody binding to human desmoglein-3 | P32926 | DSG3-coupled beads, scFv-anti-DSG3-GFP binding, flow cytometry; hits give low values | binding (percent of control), % at 10 µM | 310,000 compounds, 0.48% hits;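 active = binding more than 3 SD below its plate's average and above zero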;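 also: hits lower antibody fragment binding to DSG3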
proKLK7 act conf = proKLK7 activation, confirmation; purified proKLK7, EDANS-DABCYL substrate fluorescence; scaled: vehicle 0, mature enzyme 100; shares compounds with proKLK7 act; activation, % at 7 µM; 3,200 compounds, 68% hits;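 active = activation, as change over the incubation, above the mean of all tested compounds plus 3 SD, cut at about 13% in these data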
EDANS interfere = counter-screen for kallikrein-7 activators: EDANS-DABCYL optical interference; shares compounds with proKLK7 act; 3,200 compounds, 80% hits; AID 686952; activation, % at 7 µM; EDANS-DABCYL substrate fluorescence interference, no enzyme, 4 h; solvent 0%, active enzyme control 100%;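 active = activation above the all-compound mean plus 3 SD, ignoring values outside control-based bounds, cut at about 4.8% in these data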;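 also: value is the 4 h activation minus the activation read at time zero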
K7 EDANS ctr = EDANS fluorescence interference in dose response, no enzyme; EC50, µM; EDANS-DABCYL peptide fluorescence interference; 250 compounds, 20% hits; shares compounds with proKLK7 act;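 active = compounds that raise the fluorescence signal in this interference counterscreen, with EC50 at or below 10 µM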;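 also: intact quenched peptide substrate alone read at 355 nm excitation and 520 nm emission; signal is fluorescence gain from T0 to T4 after four hours at room temperature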
Numbers stand for hits; . = inactive; ? = inconclusive; / = no result shown.

SMILES	ADAM10 inh	ADAM17 inh	MPTP block	rCAG binder	proKLK7 act	Pemphigus Ab inh	proKLK7 act conf	EDANS interfere	others
C[C@@H]1CCCN1c1cccc2c1S(=O)(=O)N1CC[C@H](C1)O2	.	.	/	.	.	/	/	/
CCc1cc2c(COC(=O)CCNS(=O)(=O)c3cccc(C(F)(F)F)c3)cc(=O)oc2cc1O	.	.	.	.	48	?	56	57
Cc1ccc(NC(=O)C2=C(O)c3ccccc3N(C)S2(=O)=O)cc1	.	.	.	.	51	.	.	9.3
c1ccc2c(c1)NC1(CCCCC1)n1c-2nc2ccccc21	.	.	.	.	63	.	.	12
Cn1cc(Br)c(C(=O)Nc2sc3c(c2C#N)CCC3)n1	.	.	.	.	.	.	/	/
CCOC(=O)CC(=O)CSc1nc2c(cc1C#N)CCCCCC2	.	.	.	.	13	.	60	58
COCCn1nnnc1CN(Cc1cc2cc(OC)c(OC)cc2[nH]c1=O)C1CCCC1	.	.	.	.	17.7	.	.	.
CN1CC[C@@H]2CN(S(=O)(=O)c3ccccc3)[C@H](c3ccccc3Br)C[C@@H]21	.	.	/	.	.	/	/	/
COc1ccc(C)cc1S(=O)(=O)N(CC(=O)Nc1ccc2c(c1)OCCO2)Cc1ccccc1	/	/	.	/	/	.	/	/
CN1OC[C@@H]2CN(Cc3cc(Cl)cc(Cl)c3)[C@H](c3cccc(Br)c3)C[C@@H]21	.	.	.	.	.	.	/	/
Cc1ccc(C(c2c(NC(=O)c3ccco3)sc(C)c2C)N2CCOCC2)cc1 (centres undefined)	.	.	.	.	.	.	/	/
NCCNC(=O)c1c(NC(=O)c2ccccc2)sc2c1CCCC2	.	.	.	.	19	.	.	.
COc1ccc(C(=O)N2CCCC(c3cc(C(=O)NCc4ccccc4)no3)C2)cc1 (centres undefined)	.	.	.	.	.	/	/	/
CCC/C(C)=N/NC(=O)c1ccccc1O	.	.	.	.	.	.	/	/
Cc1cccc(N/N=C(\C#N)S(=O)(=O)C(C)(C)C)c1	.	.	.	.	.	.	/	/
CCCN1C(=O)/C(=C/c2ccc(C)o2)SC1=Nc1ccc(OCC)cc1	.	.	.	.	.	.	/	/
Cc1[nH]c2ccccc2c1CC(=O)Nc1ccc(Nc2cccnc2)c(-c2ccc(-c3ccccc3)cc2F)c1	.	.	/	.	.	/	/	/
COc1cc(C(=O)NCC(c2cccs2)N2CCOCC2)ccc1OCc1ccccc1 (centres undefined)	.	.	.	.	.	.	/	/
COC(=O)Cc1c(C)c2ccc(O)c(CNCc3ccc(OC)c(OC)c3)c2oc1=O	.	.	.	.	63	.	77	65	K7 EDANS ctr=.
CC(=O)c1ccc(-c2ccc(C(=O)NCC(c3ccco3)N(C)C)o2)cc1 (centres undefined)	.	.	.	.	19.2	.	.	11.5
CC(C)n1nccc1N(Cc1ccc(Br)cc1)S(=O)(=O)c1ccccc1	.	.	.	.	.	/	/	/
CCc1ccccc1-c1cc(C(C)=O)c2n(c1=O)CCC2	.	.	/	.	.	/	/	/
Cc1cc(F)ccc1S(=O)(=O)N1CCCCC1CCNC(=O)C(=O)NCc1ccccn1 (centres undefined)	.	.	.	.	.	.	/	/
CC(C)C1NC(C(=O)O)Cc2c1[nH]c1ccccc21 (centres undefined)	.	.	.	.	30.1	.	55.5	48.6
Cc1[nH]nc2c1C(c1ccsc1)C1=C(CC(C)(C)CC1=O)N2 (centres undefined)	.	.	.	.	14	.	13	17
SMILES	ADAM10 inh	ADAM17 inh	MPTP block	rCAG binder	proKLK7 act	Pemphigus Ab inh	proKLK7 act conf	EDANS interfere	others
CC(=O)c1cccc(NC(=O)c2cc(=O)[nH]c3ccccc23)c1	.	.	.	.	.	.	/	/
Cc1cc(C)c2c(N)c(C(=O)Nc3ccccc3F)sc2n1	.	.	.	.	22.6	.	.	.
COc1ccccc1Oc1c(C)oc2c(CN3CCOCC3)c(O)ccc2c1=O	.	.	.	.	189	.	42	49
CCOC(=O)c1sc(N/N=C/c2ccccc2)nc1C	.	.	.	.	.	.	/	/
Cc1ccc(S(=O)(=O)c2c(N)n(CCCN(C)C)c3nc4ccccc4nc23)cc1	.	.	.	.	36	.	.	.
Cc1cc(Cn2nc(-c3ccccc3)cc2C(=O)NCc2cccs2)on1	.	.	.	.	.	.	/	/
COc1cc2cc(CN(CCCN3CCOCC3)Cc3nnnn3Cc3ccccc3)c(=O)[nH]c2cc1OC	.	.	.	.	15.4	.	.	.
COc1ccc2cc(C3=CCCCC3)ncc2c1	.	.	.	.	19.4	.	.	5.3
CCOC(=O)C1=C(CSc2nc(-c3ccncc3)ccc2C#N)OC(N)=C(C#N)C1c1ccc(OC)cc1 (centres undefined)	.	.	.	.	25.8	.	66.9	65.7
Cc1ccc(S(=O)(=O)c2c(N)n(NC(=O)C3CC3)c3nc4ccccc4nc23)cc1	.	.	.	.	37	.	.	4.1
O=c1c(-c2ccc3c(c2)OCCO3)coc2c(CN3CCOCC3)c(O)ccc12	.	.	.	.	13	.	21	19
CCN(CC)Cc1c(O)ccc2c(C)c(CC(=O)OC)c(=O)oc12	.	.	.	.	58	.	65	67
CC1=CC(=NOS(=O)(=O)c2ccc(C)cc2)CC(C)(C)C1	.	.	.	.	.	/	/	/
CCN(CC)C(=O)c1cc2c(=O)n3cccc(C)c3nc2s1	.	.	.	.	20	.	13	15
Cc1c(C)c2c(OCC(=O)N[C@@H](C)C(=O)O)cc3c(c2oc1=O)CCC(C)(C)O3	.	.	.	.	31	.	72	69
N#Cc1ccsc1NC(=O)C1=COCCO1	.	.	.	.	.	.	/	/
C=CCC[C@H](Cc1ccc(F)cc1)C(=O)OC[C@@H](C)NC(=O)[C@H](CC=C)CC(=O)N(CCO)Cc1ccccc1	.	.	.	.	.	.	/	/
C[C@@H]1CCCCO[C@@H](CN(C)C(=O)c2ccncc2)[C@@H](C)CN([C@H](C)CO)C(=O)c2cc(NC(=O)Cc3ccccc3)ccc2O1	.	.	.	.	.	/	/	/
O=c1oc2ccccc2cc1-c1nc2ccccc2o1	.	.	.	.	89	.	74	86
COCCN(CCOC)Cc1cc(=O)oc2cc(C)cc(C)c12	.	.	.	.	.	/	/	/
COC(=O)[C@]12C[C@H](CC(=O)NCC34CC5CC(CC(C5)C3)C4)C(=O)N(Cc3cccc4ccccc34)C1=C[C@H](C(C)(C)C)O[C@@H]2C	.	.	/	.	.	/	/	/
COP(=O)(OC)OC(C(=O)c1ccccc1)c1ccc(Cl)cc1 (centres undefined)	.	.	.	.	.	/	/	/
CCOC(=O)CNC(=O)N(C)[C@H]1C[C@H]2c3[nH]c4ccccc4c3CCN2C(=O)[C@H]1[C@H](C)O	.	.	.	.	73	/	.	9.8
